# Measurements reported in PubChem BioAssay AID1159580 (chemical genetic matrix, 2015).
# “And” between values parts separate entries of the source, which are not always exact repeats. Identical values can stand only once. Hit rate of the full screen: of about 5,500 compounds, about 2,000 (36%) were called active. Roughly 18% stayed inconclusive and do not appear here. No stated cut-off is given here; in the data, active means normalized growth mostly below about 0.91 (no sharp cut-off); inconclusive means no clear call, values can overlap the other calls; inactive means mostly above about 0.92. The list shows a part of the results. Some compounds were tested as several samples or in several runs, with calls that do not always agree.
# Experiment: chemical genetic growth profiling, strain panel (AID 1159580);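 further: tested at 20 µM; growth read once vehicle control cultures reached saturation at 30 °C; 1 = growth at the plate median or of vehicle wells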
# Details: growth OD
compound,measurement,setting,value
CC[N+](C)(C)c1cccc(O)c1,normalized growth,"S. cerevisiae deletion strains, locus YJR075W, strain HOC1, stronger effect = lower value",0.985 (inactive) and 1.04 (inactive)
same,normalized growth,"S. cerevisiae deletion strains, locus YKL009W, strain mrt4, stronger effect = lower value",1 (inactive)
same,normalized growth,"S. cerevisiae deletion strains, locus YKL068W, stronger effect = lower value",0.985 (inactive)
same,normalized growth,"S. cerevisiae deletion strains, locus YKL085W, strain MDH1 (second series), stronger effect = lower value",1 (inactive)
same,normalized growth,"S. cerevisiae deletion strains, locus YKL085W, strain MDH1, stronger effect = lower value",1 (inactive)
same,normalized growth,"S. cerevisiae deletion strains, locus YKL160W, strain elf1, stronger effect = lower value",1.06 (inactive)
same,normalized growth,"S. cerevisiae deletion strains, locus YKL190W, strain CNB1, stronger effect = lower value",1.01 (inactive)
same,normalized growth,"S. cerevisiae deletion strains, locus YKR001C, strain vps1, stronger effect = lower value",0.97 (inactive)
same,normalized growth,"S. cerevisiae deletion strains, locus YKR026C, strain gcn3, stronger effect = lower value",1 (inactive)
same,normalized growth,"S. cerevisiae deletion strains, locus YKR091W, strain srl3, stronger effect = lower value",1.01 (inactive)
same,normalized growth,"S. cerevisiae deletion strains, locus YLL001W, strain dnm1, stronger effect = lower value",1.06 (inactive)
same,normalized growth,"S. cerevisiae deletion strains, locus YLL026W, stronger effect = lower value",1 (inactive)
same,normalized growth,"S. cerevisiae deletion strains, locus YLL041C, strain sdh2, stronger effect = lower value",1.01 (inactive)
same,normalized growth,"S. cerevisiae deletion strains, locus YLR027C, strain aat2, stronger effect = lower value",1.02 (inactive)
same,normalized growth,"S. cerevisiae deletion strains, locus YLR039C, strain RIC1, stronger effect = lower value",0.993 (inactive)
same,normalized growth,"S. cerevisiae deletion strains, locus YLR058C, strain SHM2, stronger effect = lower value",0.982 (inactive)
same,normalized growth,"S. cerevisiae deletion strains, locus YLR102C, strain apc9, stronger effect = lower value",0.977 (inactive)
same,normalized growth,"S. cerevisiae deletion strains, locus YLR113W, strain HOG1, stronger effect = lower value",0.996 (inactive)
same,normalized growth,"S. cerevisiae deletion strains, locus YLR221C, strain rsa3, stronger effect = lower value",1.03 (inactive)
same,normalized growth,"S. cerevisiae deletion strains, locus YLR258W, strain gsy2, stronger effect = lower value",1.01 (inactive)
same,normalized growth,"S. cerevisiae deletion strains, locus YLR262C, strain YPT6 (second series), stronger effect = lower value",1.05 (inactive)
same,normalized growth,"S. cerevisiae deletion strains, locus YLR262C, strain YPT6, stronger effect = lower value",1 (inactive)
same,normalized growth,"S. cerevisiae deletion strains, locus YLR268W, strain sec22, stronger effect = lower value",0.917 (inactive)
same,normalized growth,"S. cerevisiae deletion strains, locus YLR320W, strain mms22, stronger effect = lower value",1.06 (inactive)
same,normalized growth,"S. cerevisiae deletion strains, locus YLR330W, strain CHS5, stronger effect = lower value",0.992 (inactive)
same,normalized growth,"S. cerevisiae deletion strains, locus YLR342W, strain FKS1 (second series), stronger effect = lower value",1.04 (inactive)
same,normalized growth,"S. cerevisiae deletion strains, locus YLR342W, strain FKS1, stronger effect = lower value",1.02 (inactive)
same,normalized growth,"S. cerevisiae deletion strains, locus YLR357W, strain rsc2, stronger effect = lower value",1.01 (inactive)
same,normalized growth,"S. cerevisiae deletion strains, locus YLR370C, strain arc18, stronger effect = lower value",1.01 (inactive)
same,normalized growth,"S. cerevisiae deletion strains, locus YLR371W, strain rom2, stronger effect = lower value",0.969 (inactive)
same,normalized growth,"S. cerevisiae deletion strains, locus YLR384C, strain iki3, stronger effect = lower value",0.996 (inactive)
same,normalized growth,"S. cerevisiae deletion strains, locus YLR418C, strain cdc73, stronger effect = lower value",0.954 (inactive)
same,normalized growth,"S. cerevisiae deletion strains, locus YML016C, strain PPZ1, stronger effect = lower value",0.992 (inactive)
same,normalized growth,"S. cerevisiae deletion strains, locus YML032C, strain rad52, stronger effect = lower value",0.954 (inactive)
same,normalized growth,"S. cerevisiae deletion strains, locus YML120C, strain ndi1, stronger effect = lower value",1.04 (inactive)
same,normalized growth,"S. cerevisiae deletion strains, locus YML124C, strain tub3, stronger effect = lower value",0.984 (inactive)
same,normalized growth,"S. cerevisiae deletion strains, locus YMR058W, strain fet3, stronger effect = lower value",1.02 (inactive)
same,normalized growth,"S. cerevisiae deletion strains, locus YMR078C, strain ctf18, stronger effect = lower value",0.96 (inactive)
same,normalized growth,"S. cerevisiae deletion strains, locus YMR125W, strain sto1, stronger effect = lower value",1.05 (inactive)
same,normalized growth,"S. cerevisiae deletion strains, locus YMR129W, stronger effect = lower value",1.01 (inactive)
same,normalized growth,"S. cerevisiae deletion strains, locus YMR205C, strain PFK2, stronger effect = lower value",1.04 (inactive)
same,normalized growth,"S. cerevisiae deletion strains, locus YMR223W, strain ubp8, stronger effect = lower value",0.996 (inactive)
same,normalized growth,"S. cerevisiae deletion strains, locus YMR231W, strain pep5, stronger effect = lower value",1 (inactive)
same,normalized growth,"S. cerevisiae deletion strains, locus YMR263W, strain SAP30, stronger effect = lower value",0.993 (inactive)
same,normalized growth,"S. cerevisiae deletion strains, locus YMR307W, strain GAS1, stronger effect = lower value",0.956 (inactive) and 1.04 (inactive)
same,normalized growth,"S. cerevisiae deletion strains, locus YNL067W, strain RPL9B, stronger effect = lower value",0.975 (inactive)
same,normalized growth,"S. cerevisiae deletion strains, locus YNL071W, strain lat1, stronger effect = lower value",1.02 (inactive)
same,normalized growth,"S. cerevisiae deletion strains, locus YNL128W, strain TEP1, stronger effect = lower value",0.991 (inactive)
same,normalized growth,"S. cerevisiae deletion strains, locus YNL153C, strain GIM3, stronger effect = lower value",0.982 (inactive)
same,normalized growth,"S. cerevisiae deletion strains, locus YNL175C, strain NOP13, stronger effect = lower value",0.999 (inactive)
same,normalized growth,"S. cerevisiae deletion strains, locus YNL183C, strain NPR1, stronger effect = lower value",0.95 (inactive)
same,normalized growth,"S. cerevisiae deletion strains, locus YNL197C, strain WHI3, stronger effect = lower value",1 (inactive)
same,normalized growth,"S. cerevisiae deletion strains, locus YNL209W, strain ssb2, stronger effect = lower value",1.01 (inactive)
same,normalized growth,"S. cerevisiae deletion strains, locus YNL224C, strain SQS1, stronger effect = lower value",1.02 (inactive)
same,normalized growth,"S. cerevisiae deletion strains, locus YNL233W, strain BNI4, stronger effect = lower value",0.979 (inactive)
same,normalized growth,"S. cerevisiae deletion strains, locus YNL248C, strain rpa49, stronger effect = lower value",1.07 (inactive)
same,normalized growth,"S. cerevisiae deletion strains, locus YNL250W, strain rad50, stronger effect = lower value",0.982 (inactive)
same,normalized growth,"S. cerevisiae deletion strains, locus YNL271C, strain bni1, stronger effect = lower value",0.977 (inactive)
same,normalized growth,"S. cerevisiae deletion strains, locus YNL298W, strain CLA4, stronger effect = lower value",0.979 (inactive)
same,normalized growth,"S. cerevisiae deletion strains, locus YNL307C, strain MCK1, stronger effect = lower value",0.973 (inactive)
same,normalized growth,"S. cerevisiae deletion strains, locus YNL322C, strain KRE1 (second series), stronger effect = lower value",1.02 (inactive)
same,normalized growth,"S. cerevisiae deletion strains, locus YNL322C, strain KRE1, stronger effect = lower value",0.993 (inactive)
same,normalized growth,"S. cerevisiae deletion strains, locus YNR049C, strain mso1, stronger effect = lower value",1.01 (inactive)
same,normalized growth,"S. cerevisiae deletion strains, locus YNR052C, strain pop2, stronger effect = lower value",0.984 (inactive)
same,normalized growth,"S. cerevisiae deletion strains, locus YOL006C, strain TOP1, stronger effect = lower value",0.948 (inactive)
same,normalized growth,"S. cerevisiae deletion strains, locus YOL012C, strain htz1",0.664 (inactive)
same,normalized growth,"S. cerevisiae deletion strains, locus YOL147C, strain pex11, stronger effect = lower value",0.982 (inactive)
same,normalized growth,"S. cerevisiae deletion strains, locus YOR001W, strain rrp6, stronger effect = lower value",0.951 (inactive)
same,normalized growth,"S. cerevisiae deletion strains, locus YOR061W, strain CKA2, stronger effect = lower value",0.989 (inactive)
same,normalized growth,"S. cerevisiae deletion strains, locus YOR069W, strain VPS5, stronger effect = lower value",0.986 (inactive)
same,normalized growth,"S. cerevisiae deletion strains, locus YOR070C, strain gyp1, stronger effect = lower value",1 (inactive)
same,normalized growth,"S. cerevisiae deletion strains, locus YOR080W, strain dia2, stronger effect = lower value",1 (inactive)
same,normalized growth,"S. cerevisiae deletion strains, locus YOR083W, strain WHI5 (second series), stronger effect = lower value",0.991 (inactive)
same,normalized growth,"S. cerevisiae deletion strains, locus YOR083W, strain WHI5, stronger effect = lower value",1.05 (inactive)
same,normalized growth,"S. cerevisiae deletion strains, locus YOR106W, strain vam3, stronger effect = lower value",1.05 (inactive)
same,normalized growth,"S. cerevisiae deletion strains, locus YOR136W, strain idh2, stronger effect = lower value",0.986 (inactive)
same,normalized growth,"S. cerevisiae deletion strains, locus YOR144C, strain elg1, stronger effect = lower value",0.979 (inactive)
same,normalized growth,"S. cerevisiae deletion strains, locus YOR184W, strain ser1, stronger effect = lower value",0.955 (inactive)
same,normalized growth,"S. cerevisiae deletion strains, locus YOR231W, strain MKK1, stronger effect = lower value",0.997 (inactive)
same,normalized growth,"S. cerevisiae deletion strains, locus YOR265W, strain rbl2, stronger effect = lower value",1.01 (inactive)
same,normalized growth,"S. cerevisiae deletion strains, locus YOR270C, strain vph1, stronger effect = lower value",1.07 (inactive)
same,normalized growth,"S. cerevisiae deletion strains, locus YOR290C, strain snf2, stronger effect = lower value",1.04 (inactive)
same,normalized growth,"S. cerevisiae deletion strains, locus YOR316C, strain cot1, stronger effect = lower value",0.975 (inactive)
same,normalized growth,"S. cerevisiae deletion strains, locus YPL051W, strain arl3, stronger effect = lower value",1.04 (inactive)
same,normalized growth,"S. cerevisiae deletion strains, locus YPL055C, strain LGE1, stronger effect = lower value",1.01 (inactive) and 1.17 [resistant] (active)
same,normalized growth,"S. cerevisiae deletion strains, locus YPL078C, strain atp4, stronger effect = lower value",1.06 (inactive)
same,normalized growth,"S. cerevisiae deletion strains, locus YPL106C, strain sse1, stronger effect = lower value",1.02 (inactive)
same,normalized growth,"S. cerevisiae deletion strains, locus YPL240C, strain hsp82, stronger effect = lower value",1.01 (inactive)
same,normalized growth,"S. cerevisiae deletion strains, locus YPL241C, strain CIN2, stronger effect = lower value",1 (inactive) and 1.01 (inactive)
same,normalized growth,"S. cerevisiae deletion strains, locus YPL256C, strain CLN2, stronger effect = lower value",0.981 (inactive)
same,normalized growth,"S. cerevisiae deletion strains, locus YPR119W, strain clb2, stronger effect = lower value",0.992 (inactive)
same,normalized growth,"S. cerevisiae deletion strains, locus YPR141C, strain kar3, stronger effect = lower value",0.96 (inactive)
same,normalized growth,"S. cerevisiae deletion strains, locus YPR163C, strain tif3, stronger effect = lower value",0.97 (inactive)
same,normalized growth,"S. cerevisiae deletion strains, locus YPR167C, strain met16, stronger effect = lower value",0.979 (inactive)
same,normalized growth,"S. cerevisiae deletion strains, strain wtn01, stronger effect = lower value",0.937 (inactive)
same,normalized growth,"S. cerevisiae strains, strain wild type, stronger effect = lower value",0.996 (inactive)
